“And” between values parts separate entries of the source, which are not always exact repeats. Identical values can stand only once. Inconclusive results are not listed. The source made the active and inactive calls. Unless noted, calls come from the whole dose curve; as a rule, active = well fitted curve in the direction sought with a large enough effect; inconclusive = small, poorly fitted or top-dose-only effect, or another doubt; inactive = no such curve, though single readings can be large; an effect the other way counts as inactive or inconclusive.
Tests used:
Tov-21-G = test: Primary qHTS to identify gynecologic anti-cancer compounds using libraries of approved drugs and bioactive compounds (AID 1345084); details: Gynecologic cancer cell panel viability, ATPlite luminescence, 48 h; series mostly up to 57.5 µM; note: nearly all actives have a fitted effect of over 55% in size; note: potency is the fitted concentration of half-maximal effect
In short: (§1)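 Cell viability after 48 h drug treatment, ATPlite luminescence readout; five doses.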

Tov112D = test: as above; details: Gynecologic cancer cell panel viability, ATPlite luminescence, 48 h; series mostly up to 57.5 µM
In short: as §1

[1] = Drug repurposing screens with cells derived from glioblastoma tumor samples (AID 1345199); details: GBM patient neurospheres viability, ATP luminescence, 48 h; note: nearly all actives have a fitted effect of over 40% in size; note: potency is the fitted concentration of half-maximal effect; for activity, negative = cell killing: % is set by controls: 0 for no effect and ±100 for the full control effect
In short: (§2)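 Four patient lines of CD133+ GBM neurospheres were screened at several concentrations; hits were retested in those lines plus three slower-growing GBM lines, using 48-hour treatment and ATP-based viability.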

astro = test: as above; details: viability, ATP luminescence, 48 h; series mostly up to 45.9 µM
In short: as §2

[2] = molecular target: Nuclear receptor subfamily 1 group I member 2 (Rattus norvegicus) (UniProt Q9R1A7); test: qHTS assay for small molecule activators of the rat pregnane X receptor (rPXR) signaling pathway (AID 651751; call rule not given here; note: 0% is about no effect); details: rPXR reporter cells, luciferase (One-Glo), 24 h
Chain of Nuclear receptor subfamily 1 group I member 2 (Rattus norvegicus) (Q9R1A7 whole entry, looked up): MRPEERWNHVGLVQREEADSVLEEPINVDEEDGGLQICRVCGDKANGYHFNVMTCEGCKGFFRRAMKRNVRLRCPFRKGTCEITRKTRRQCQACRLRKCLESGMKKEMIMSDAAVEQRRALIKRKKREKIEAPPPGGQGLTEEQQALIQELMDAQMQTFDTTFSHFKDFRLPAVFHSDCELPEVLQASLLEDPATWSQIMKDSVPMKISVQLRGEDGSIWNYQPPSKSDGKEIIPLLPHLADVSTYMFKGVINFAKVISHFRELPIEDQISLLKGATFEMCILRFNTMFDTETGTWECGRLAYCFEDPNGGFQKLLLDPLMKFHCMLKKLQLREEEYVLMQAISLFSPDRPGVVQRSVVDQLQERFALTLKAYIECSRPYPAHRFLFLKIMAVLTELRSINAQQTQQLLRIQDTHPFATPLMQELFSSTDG

[3] = qHTS assay for small molecule activators of the human pregnane X receptor (PXR) signaling pathway (AID 720659; call rule not given here; note: 0% is about no effect)
[4] = qHTS assay to identify inhibitors of the type 1 interferon - major histocompatibility complex class I in skeletal muscle: Counter screen cell viability and HiBit confirmation (AID 1347412); details: iHSKM muscle cells + IFN-b, HiBiT or CellTiter-Glo, 24 h; Potency: HiBiT unless noted; Viability, at 45.9 µM (top of the series); note: % is set by controls: 0 for no effect and ±100 for the full control effect; nearly all actives have a fitted effect of over 60% in size
In short: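 Human myoblast knock-in line, 4.0 ng/ml IFN-beta stimulation, 24 h compound treatment. Endpoints: HiBiT lytic luminescence (HLA-B level) and CellTiter Glo (ATP). Dosing 12 concentrations, 3-fold steps, 46 uM highest final.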

[5] = at 45.9 µM (top of the series), tumour line B
[6] = at 45.9 µM (top of the series), tumour line D
[7] = at 46.1 µM (top of the series), tumour line C
[8] = at 20 µM (top of the series), tumour line C
[9] = at 21.2 µM (top of the series), tumour line B
[10] = at 21.2 µM (top of the series), tumour line D
[11] = at 21.3 µM (top of the series), tumour line A
[12] = at 46 µM (top of the series), tumour line A

Cc1cc(O)c(C(C)C)cc1Cl
inactive: Potency (Tov-21-G) | Potency (Tov112D) | activity, negative = cell killing [1, 5] -5.69% | activity, negative = cell killing [1, 6] -7.04% | activity, negative = cell killing [1, 7] 8.96% | Potency (astro)

COc1c2occc2c(OC)c2c(=O)cc(C)oc12
inactive: Potency (Tov-21-G) | Potency (Tov112D) | activity, negative = cell killing [1, 8] -11.9% | activity, negative = cell killing [1, 9] -15.3% | activity, negative = cell killing [1, 10] -6.87% | Potency (astro)

CCN(CC)C(=O)N1CCN(C)CC1
inactive: Potency (Tov-21-G) | Potency (Tov112D) | activity, negative = cell killing [1, 9] -9.76% | activity, negative = cell killing [1, 10] -28.5% | activity, negative = cell killing [1, 11] -8.09% | Potency (astro)

CC(O)(P(=O)(O)O)P(=O)(O)O
inactive: Potency (Tov-21-G) | Potency (Tov112D) | activity, negative = cell killing [1, 5] -12.4% | activity, negative = cell killing [1, 6] 0.0097% | activity, negative = cell killing [1, 12] -26.7% | activity, negative = cell killing [1, 7] -3.69% | Potency (astro) | max response [2] -3.46% | outcome [3]

C=CCc1ccc(O)c(OC)c1
inactive: Potency (Tov-21-G) | Potency (Tov112D) | activity, negative = cell killing [1, 5] -13.4% | activity, negative = cell killing [1, 6] 1.72% | activity, negative = cell killing [1, 12] -22.5% | activity, negative = cell killing [1, 7] 5.7% | Potency (astro) | max response [2] -0.084% and 3.11% | outcome [3]

CCCCCCCCCCCCCCCCOP(=O)([O-])OCC[N+](C)(C)C
active: Potency (Tov-21-G) 25.1 µM
inactive: Potency (Tov112D) | activity, negative = cell killing [1, 5] -7.15% | activity, negative = cell killing [1, 6] -0.719% | activity, negative = cell killing [1, 7] -5.47% | Potency (astro)

Cc1cc(=O)n(-c2ccccc2)n1C
inactive: Potency (Tov-21-G) | Potency (Tov112D) | activity, negative = cell killing [1, 5] -5.78% | activity, negative = cell killing [1, 6] 0.358% | activity, negative = cell killing [1, 12] -19.4% | activity, negative = cell killing [1, 7] -23.6% | Potency (astro) | max response [2] 0.521% | outcome [3]

CC(C)(CO)[C@@H](O)C(=O)NCCCO
inactive: Potency (Tov-21-G) | Potency (Tov112D) | activity, negative = cell killing [1, 5] -12% | activity, negative = cell killing [1, 6] -24.7% | activity, negative = cell killing [1, 7] -3.06% | Potency (astro)

C[C@@H]1C[C@H]2[C@@H]3CCC4=CC(=O)C=C[C@]4(C)[C@@]3(F)[C@@H](O)C[C@]2(C)[C@H]1C(=O)CO
inactive: Potency (Tov-21-G) | Potency (Tov112D) | activity, negative = cell killing [1, 5] -17.3% | activity, negative = cell killing [1, 6] -7.25% | activity, negative = cell killing [1, 7] 1.19% | Potency (astro)

CC(C)COC(=O)c1ccc(N)cc1
inactive: Potency (Tov-21-G) | Potency (Tov112D) | activity, negative = cell killing [1, 5] -9.56% | activity, negative = cell killing [1, 6] -18.7% | activity, negative = cell killing [1, 7] -7.77% | Potency (astro)

CC(=O)Oc1ccc(C(=C2CCCCC2)c2ccc(OC(C)=O)cc2)cc1
inactive: Potency (Tov-21-G) | Potency (Tov112D) | activity, negative = cell killing [1, 5] -19.5% | activity, negative = cell killing [1, 6] -13.6% | activity, negative = cell killing [1, 12] -21.3% | Potency (astro)

CC(=O)OCC(=O)[C@@]12OC(C)(C)O[C@@H]1C[C@H]1[C@@H]3C[C@H](F)C4=CC(=O)C=C[C@]4(C)[C@@]3(F)[C@@H](O)C[C@@]12C
inactive: Potency (Tov-21-G) | Potency (Tov112D) | activity, negative = cell killing [1, 8] -14.9% | activity, negative = cell killing [1, 9] -15.5% | activity, negative = cell killing [1, 11] -1.98% | Potency [4]

CN1CCN(C(c2ccccc2)c2ccccc2)CC1
inactive: Potency (Tov-21-G) | Potency (Tov112D) | activity, negative = cell killing [1, 8] -1.97% | activity, negative = cell killing [1, 9] -1.95% | activity, negative = cell killing [1, 10] -26.8% | Potency (astro)

C#C[C@]1(OC(C)=O)CC[C@H]2[C@@H]3CCC4=C[C@@H](OC(C)=O)CC[C@@H]4[C@H]3CC[C@@]21C
active: Potency ([1]; tumour line A) 10 µM | Potency ([1]; tumour line D) 17.8 µM
inactive: Potency (Tov-21-G) | Potency (Tov112D) | activity, negative = cell killing [1, 7] -26.2% | Potency (astro)

Cc1ccc(C(=O)C(C)CN2CCCCC2)cc1 (stereo not given)
inactive: Potency (Tov-21-G) | Potency (Tov112D) | activity, negative = cell killing [1, 5] -5.6% and -9.58% | activity, negative = cell killing [1, 6] -3.01% and -24.6% | activity, negative = cell killing [1, 7] 4.06% and 1.53% | Potency (astro)

O=C(OCC(O)CO)c1ccccc1Nc1ccnc2cc(Cl)ccc12 (stereo not given)
inactive: Potency (Tov-21-G) | Potency (Tov112D) | activity, negative = cell killing [1, 8] 1.49% | activity, negative = cell killing [1, 9] -17% | Potency (astro)

C[C@]12CC[C@H]3[C@@H](CCC4=CC(=O)CC[C@@]43C)[C@@H]1CC[C@@H]2C(=O)CO
inactive: Potency (Tov-21-G) | Potency (Tov112D) | activity, negative = cell killing [1, 9] -21.2% | activity, negative = cell killing [1, 10] -27.5% | Potency (astro)

CCCSS/C(CCO)=C(\C)N(C=O)Cc1cnc(C)nc1N
active: Potency (astro) 22.4 µM
inactive: Potency (Tov-21-G) | Potency (Tov112D) | activity, negative = cell killing [1, 7] -24.8%

CN(C)CCOc1ccccc1Cc1ccccc1
inactive: Potency (Tov-21-G) | Potency (Tov112D) | activity, negative = cell killing [1, 5] -0.223% | activity, negative = cell killing [1, 6] -22.7% | activity, negative = cell killing [1, 7] -17.3% | Potency (astro)

Oc1ccc(Cl)c2cccnc12
inactive: Potency (Tov-21-G) | Potency (Tov112D) | activity, negative = cell killing [1, 7] -0.921% | Potency (astro)

CCN1CCC[C@H]1CNC(=O)c1c(OC)ccc(Br)c1OC
inactive: Potency (Tov-21-G) | Potency (Tov112D) | activity, negative = cell killing [1, 5] -5.99% | activity, negative = cell killing [1, 6] -23.8% | activity, negative = cell killing [1, 7] -7.43% | Potency (astro)

CCCC(=O)Nc1ccc(OCC(O)CNC(C)C)c(C(C)=O)c1 (stereo not given)
inactive: Potency (Tov-21-G) | Potency (Tov112D) | activity, negative = cell killing [1, 8] -9.42% | activity, negative = cell killing [1, 9] -3.87% | activity, negative = cell killing [1, 10] 11% | Potency (astro)

CCCCOc1ccc(OCCCN2CCOCC2)cc1
inactive: Potency (Tov-21-G) | Potency (Tov112D) | activity, negative = cell killing [1, 8] -6.83% | Potency (astro)
active: Potency ([1]; tumour line A) 4.47 µM

Reference: PubChem BioAssay (NCATS)
